According to PubChem BioAssay (NCATS):
Inconclusive results are not listed. The source made the active and inactive calls. Unless noted, calls come from the whole dose curve; as a rule, active = well fitted curve in the direction sought with a large enough effect; inconclusive = small, poorly fitted or top-dose-only effect, or another doubt; inactive = no such curve, though single readings can be large; an effect the other way counts as inactive or inconclusive.

Columns and labels:
[1] = Confirmation and Secondary Assay for Modulators of Hemoglobin Beta Chain Splicing at IVS2 654 locus (AID 910);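 note: per-well total GFP intensity by laser scanning cytometry after 2-day treatment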
Procedure, shortened: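 HeLa cells stably carrying EGFP interrupted by mutant beta-globin IVS2-654 intron (CMV-driven) were treated with compound for 2 days at 37C; corrected splicing was scored as total peak GFP intensity per well (488 nm excitation, 500-520 nm emission).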

[2] = Confirmation and Secondary Assay for Modulators of Hemoglobin Beta Chain Splicing at IVS2 705 locus (AID 930);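 note: HeLa cells stably expressing the EGFP-705 splicing reporter; GFP fluorescence per well restored by corrected splicing of the IVS2-705 intron in EGFP; series mostly up to about 46 µM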
Procedure, shortened: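 Stable HeLa line with EGFP disrupted by mutant beta-globin intron 2 (705). Overnight attachment, then 2 days of compound at 37C, 5% CO2. Signal: peak GFP intensity summed over objects 5-250 µm.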

[3] = Cell Viability - LYMP2-001 (AID 921);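 note: series mostly up to about 92 µM; cells exposed to compound for 24 h at 37 °C; nearly all actives have a fitted effect of over 70% in size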
Procedure, shortened: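 qHTS, 1536-well; lymphoblastoid cells, 24 hr compound, 37 C; ATP by CellTiter-Glo, 30 min RT; luminescence; Hill-fit AC50.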

[4] = MultiTox-Fluor Cytotoxicity Assay - LYMP1-001 - Dead Cells (AID 946)
Procedure, shortened: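 Cytotoxicity as increased dead-cell protease fluorescence (bis-AAF-R110, 485/520 nm), read 60 min after MultiTox-Fluor reagent. Human lymphoblastoid line exposed 16 h; Hill-fitted AC50, with DMSO as 0% and 15 uM tetraoctylammonium bromide as 100%.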

[5] = MultiTox-Fluor Cytotoxicity Assay - LYMP1-001 - Live Cells (AID 947)
[6] = Cell Viability - LYMP1-002 - Assay at 16 hr (AID 948)
Procedure, shortened: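 Acute cytotoxicity is scored as a concentration-dependent fall in intracellular ATP in a human lymphoblastoid line (LYMP1-002) after 16 hr compound exposure at 37 C, measured by luciferase luminescence.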

[7] = MultiTox-Fluor Cytotoxicity Assay - LYMP1-002 - Live Cells (AID 955);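 note: cells exposed to compound for 16 hours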
Procedure, shortened: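 Read-out is live-cell protease activity (cell-permeant GF-AFC substrate, fluorescence Ex/Em=405/510), where a decrease indicates acute toxicity. Human lymphoblastoid cells were treated 16 hours at 37 C in a concentration series, and AC50 values came from standard Hill modelling.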

[8] = MultiTox-Fluor Cytotoxicity Assay - LYMP1-002 - Dead Cells (AID 960);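 note: cells exposed to compound for 16 h at 37 °C; nearly all actives have a fitted effect of over 60% in size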
Procedure, shortened: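 LYMP1-002 cells 2500/well; 5 hr 37 C pre-incubation; compound 16 hr 37 C; MultiTox-Fluor reagent 60 min RT; dead-cell fluor Ex/Em 485/520. Norm. to DMSO (0%) vs 15 uM tetraoctylammonium bromide (100%); Hill AC50.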

[9] = molecular target: Pyruvate kinase (Leishmania mexicana) (UniProt Q27686); test: qHTS Validation Assay for Inhibitors of Leishmania Mexicana Pyruvate Kinase (AID 945)
Procedure, shortened: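 Mutant LmPYK (E451W), 0.2 nM, plus 0.5 mM PEP and 0.1 mM ADP in 50 mM imidazole pH 7.2 containing 0.01% Tween 20 and 0.05% BSA. Incubated 1 h at room temperature; luminescence via PKLight, normalized to DMSO.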

[10] = molecular target: Pyruvate kinase PKM (Homo sapiens) (UniProt P14618); test: qHTS Assay for Activators of Human Muscle Pyruvate Kinase (AID 954; active = well fitted curve in the direction sought with a large enough effect, not every such curve was filed as active)
Procedure, shortened: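 Human PKM2 activity is measured as ATP generation, detected by luciferase-coupled luminescence. The enzyme (0.1 nM) acts on 0.5 mM PEP and 0.1 mM ADP for 1 h at ambient temperature; data are normalized to uninhibited and full-inhibition wells.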

Measured: outcome

Sequence of Pyruvate kinase PKM (Homo sapiens) (P14618 whole entry, looked up): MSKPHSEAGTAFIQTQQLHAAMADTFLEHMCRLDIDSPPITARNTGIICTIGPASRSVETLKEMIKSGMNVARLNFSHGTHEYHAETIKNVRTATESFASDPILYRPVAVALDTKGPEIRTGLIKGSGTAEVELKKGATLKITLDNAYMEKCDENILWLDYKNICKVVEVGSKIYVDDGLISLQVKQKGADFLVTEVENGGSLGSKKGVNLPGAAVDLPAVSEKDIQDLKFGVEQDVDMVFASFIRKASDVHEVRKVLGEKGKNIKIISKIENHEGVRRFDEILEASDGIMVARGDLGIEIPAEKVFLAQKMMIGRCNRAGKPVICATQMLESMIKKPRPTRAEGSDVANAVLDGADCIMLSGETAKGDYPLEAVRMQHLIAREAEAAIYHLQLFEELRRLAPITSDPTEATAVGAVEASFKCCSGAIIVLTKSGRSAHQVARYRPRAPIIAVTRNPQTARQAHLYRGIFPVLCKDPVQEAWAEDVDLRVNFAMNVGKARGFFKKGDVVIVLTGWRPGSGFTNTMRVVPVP
Sequence of Pyruvate kinase (Leishmania mexicana) (Q27686 2-499 E452W): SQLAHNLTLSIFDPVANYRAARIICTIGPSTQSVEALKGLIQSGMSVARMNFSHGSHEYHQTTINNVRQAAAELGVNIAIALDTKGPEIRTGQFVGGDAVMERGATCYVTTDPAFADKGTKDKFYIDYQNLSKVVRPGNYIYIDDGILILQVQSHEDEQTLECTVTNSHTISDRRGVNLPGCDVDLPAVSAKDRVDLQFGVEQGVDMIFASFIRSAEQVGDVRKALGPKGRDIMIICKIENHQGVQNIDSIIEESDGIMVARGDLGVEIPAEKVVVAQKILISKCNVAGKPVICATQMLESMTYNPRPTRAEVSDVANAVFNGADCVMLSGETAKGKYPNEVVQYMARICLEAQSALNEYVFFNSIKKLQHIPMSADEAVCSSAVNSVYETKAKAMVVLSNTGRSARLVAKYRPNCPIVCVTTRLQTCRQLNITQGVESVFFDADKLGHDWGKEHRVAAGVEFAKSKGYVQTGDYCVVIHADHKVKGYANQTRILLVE

CC(=O)c1cc2c(cc1O)OC(C)(C)C=C2
inactive: [1] | [2]

CC(=O)O[C@@H]1CC(C)=C2[C@H]1[C@H](C)CC[C@H]2/C=C(\C)C(=O)O
inactive: [3] | [4] | [5] | [6] | [7] | [8]

CC(C)C(N)C(=O)OCCOCn1cnc2c(=O)[nH]c(N)nc21 (stereo not drawn)
inactive: [2]

Nc1ccccc1N
inactive: [4] | [6] | [7] | [8]

CC(=O)O[C@H]1C(=O)[C@@]2(C)[C@H]([C@H](OC(=O)c3ccccc3)[C@]3(O)C[C@H](OC(=O)[C@H](O)[C@@H](NC(=O)c4ccccc4)c4ccccc4)C(C)=C1C3(C)C)[C@]1(OC(C)=O)CO[C@@H]1C[C@@H]2O
inactive: [9] | [10]

CC(C)[N+]1(C)C2CCC1CC(OC(=O)C(CO)c1ccccc1)C2 (stereo not drawn)
inactive: [1] | [2]

Cc1ccc(N)cc1O
inactive: [3] | [4] | [5] | [6] | [7] | [8]
